Screening data: PubChem, National Center for Advancing Translational Sciences (NCATS)
PLK1 PBD block: qHTS for Inhibitors of PLK1-PDB (polo-like kinase 1 - polo-box domain): Primary Screen; Serine/threonine-protein kinase PLK1 (Homo sapiens), P53350; Plk1 PBD binding of FITC phosphopeptide, fluorescence polarization; Potency, µM, for the others: max response, negative = inhibition, most hits filed as inhibitors; 360,000 compounds, 2.8% hits; AID 720504, 2013; note: series mostly up to about 57 µM; nearly all actives have a fitted effect of over 65% in size
Target sequence (P53350 whole entry, looked up, the tested form may be a part): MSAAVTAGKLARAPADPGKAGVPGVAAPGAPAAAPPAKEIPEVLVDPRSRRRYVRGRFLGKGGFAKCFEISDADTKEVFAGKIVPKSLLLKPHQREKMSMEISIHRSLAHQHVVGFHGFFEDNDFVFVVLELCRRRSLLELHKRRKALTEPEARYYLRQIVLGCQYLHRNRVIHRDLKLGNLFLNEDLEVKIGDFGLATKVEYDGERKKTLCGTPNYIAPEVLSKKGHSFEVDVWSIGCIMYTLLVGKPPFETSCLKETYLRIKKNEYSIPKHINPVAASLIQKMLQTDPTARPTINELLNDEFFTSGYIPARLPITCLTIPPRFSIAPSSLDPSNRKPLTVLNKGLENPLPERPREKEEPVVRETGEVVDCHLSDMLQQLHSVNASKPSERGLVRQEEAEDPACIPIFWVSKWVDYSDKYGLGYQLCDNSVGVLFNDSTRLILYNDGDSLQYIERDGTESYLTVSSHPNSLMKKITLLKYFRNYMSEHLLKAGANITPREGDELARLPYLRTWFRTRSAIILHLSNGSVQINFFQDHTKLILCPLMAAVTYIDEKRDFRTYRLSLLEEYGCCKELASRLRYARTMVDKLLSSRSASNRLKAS
TDP1 block: qHTS Assay for Inhibitors of Tyrosyl-DNA Phosphodiesterase (TDP1); Potency, µM (highest dose often 130 µM), for inactives: top-dose activity change, negative = inhibition, hits mostly inhibitors; recombinant TDP1, AlphaScreen DNA substrate cleavage; Tyrosyl-DNA phosphodiesterase 1 (Homo sapiens), Q9NUW8; 350,000 compounds, 0.28% hits; note: nearly all actives have a fitted effect of over 40% in size
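Tdp1 1 nM final; 15 min RT w/ cpd; substrate 15 nM, 5 min; beads 10 ug/ml, 10 min; AlphaScreen read. Neg ctrl: no enzyme.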
KAT2A inh: qHTS Assay for Inhibitors of GCN5L2; Histone acetyltransferase KAT2A (Homo sapiens), Q92830; GCN5L2 HAT assay, ThioGlo1 CoA-SH fluorescence; Potency, µM (doses to about 58.9 µM), inactives show at the top dose activity change, negative = inhibition, actives largely listed as inhibitors; 390,000 compounds, 0.21% hits; AID 504327, 2011
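ThioGlo1-coupled HAT assay: 20nM GCN5L2, 70uM acetyl-CoA, 75uM H3(1-25) peptide, pH 7.5. Fluorescence read at 340/540nm at start and after 20 min at room temperature.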
DT40 TDP1 no CPT: qHTS for Inhibitors of human tyrosyl-DNA phosphodiesterase 1 (TDP1): qHTS in cells in absence of CPT. DT40 Tdp1-/- hTDP1 cells, no CPT, ATP luminescence, 48 h. Potency, µM (titrated, usually from 46.2 µM), for the others: top-dose activity change, negative = growth inhibition, usual class: inhibitors. 420,000 compounds, 15% hits. AID 686978, 2013; note: nearly all actives have a fitted effect of over 55% in size
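Compound effects on proliferation are scored in DT40 Tdp1-/-;hTDP1 cells in the absence of CPT. ATP levels (CellTiter-Glo luminescence) are recorded after a ≥48 hr, 37 °C incubation.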
VDR inhibitor: Inhibitors of the vitamin D receptor (VDR): qHTS; Vitamin D3 receptor (Homo sapiens), P11473; VDR-SRC2-3 peptide fluorescence polarization, 2 h; Potency, µM, for inactives: max response, negative = inhibition, usual class: inhibitors; 400,000 compounds, 0.93% hits; AID 504847, 2011
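Compounds are added to VDR with labelled SRC2-3 coactivator peptide and held 2 h at room temperature. Inhibition of the VDR–peptide interaction is then read as a change in fluorescence polarization.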
DT40 TDP1 CPT: qHTS for Inhibitors of human tyrosyl-DNA phosphodiesterase 1 (TDP1): qHTS in cells in presence of CPT. chicken DT40 Tdp1-/-;hTDP1 cells + 20 nM CPT, ATP luminescence, 48 h. Potency, µM (doses to about 46.2 µM), for the others: at the highest dose activity change, negative = growth inhibition, actives largely listed as inhibitors. 420,000 compounds, 12% hits. AID 686979, 2013; note: nearly all actives have a fitted effect of over 55% in size
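Chicken DT40 Tdp1-/- cells complemented with human TDP1, 400 cells/well, exposed to compounds plus 20 nM camptothecin for at least 48 h at 37 C; viability read as ATP content by CellTiter-Glo luminescence.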
Numbers without * were called inactive; ? = inconclusive; . = no result shown; [ ] = dose if it differs, or a comment. The list is not random: actives were taken first. Their share in the collection is about 18%. Calls come from the whole dose curve; as a rule, active = well fitted curve in the direction sought with a large enough effect; inconclusive = small, poorly fitted or top-dose-only effect, or another doubt; inactive = no such curve, though single readings can be large; an effect the other way counts as inactive or inconclusive. % is set by controls: 0 for no effect and ±100 for the full control effect; potency is the fitted concentration of half-maximal effect.

SMILES	PLK1 PBD block	TDP1 block	KAT2A inh	DT40 TDP1 no CPT	VDR inhibitor	DT40 TDP1 CPT
CCOc1ccc(CN(C)CC(=O)c2c(N)n(Cc3ccccc3)c(=O)n(CC)c2=O)cc1OC	-2.0%	1.0%	.	-39.6%	-17.6%	?
O=C(O)CN1C(=O)C(=O)N(Cc2ccc(Cl)c(Cl)c2)C1=O	-0.1%	.	-15.8%	8.2%	12.3%	-11.3%
C[C@H]1CN(c2ccccc2)C(=O)[C@@H]1CC(=O)Nc1ccc(Br)cc1	-2.4%	.	.	?	.	?
S=c1[nH]nc(NCCCN2CCOCC2)s1	11.9µM*	11.0%	?	-28.1%	89.1µM*	-16.5%
O=C1NC(=S)SC1=Cc1ccccc1C(=O)O	-17.2%	.	.	-6.8%	.	2.7%
O=S(=O)(c1ccc(S(=O)(=O)N(Cc2ccccc2)Cc2ccco2)cc1)N1CCCC1	-10.3%	.	.	?	4.6%	14.6µM*
CCCNC(=O)c1nn2cc(Br)cnc2c1Br	-1.7%	?	-12.8%	1.5%	3.9%	-8.2%
Cc1cc(Br)ccc1NC(=O)C(C)c1ccc([N+](=O)[O-])cc1 (centres undefined)	-9.9%	0.0%	-3.1%	25.9µM*	-5.9%	?
CC(C)(C)c1ccc(NC(=O)CSc2nnc3scc(-c4ccccc4)n23)cc1	.	.	-9.1%	?	-4.2%	?
Cc1cccc(C(=O)NCC(=O)NCCCSc2ccccc2)c1	-4.6%	-2.7%[0.505 µM]	-3.8%	?	5.1%	?
Cc1c(O)ccc2c(CC(=O)N[C@@H](Cc3ccccc3)C(=O)O)cc(=O)oc12	-9.6%	.	?	-17.7%	-10.8%	6.6%
CC(C)NC(=O)C1CCN(C(=O)N2CC(C)Oc3ccccc32)CC1 (centres undefined)	.	-5.2%	-5.7%	-8.1%	9.6%	9.9%
COC(=O)C1=C(C)NC(C)=C(C(=O)OCCCN2CCC(c3ccccc3)(c3ccccc3)CC2)[C@H]1c1cccc([N+](=O)[O-])c1	.	22.9%[56.1 µM]	-21.9%	11.9µM*	-0.6%	11.9µM*
NS(=O)(=O)c1ccc(NC(=O)CN2CCN(S(=O)(=O)c3ccc(F)cc3)CC2)cc1	4.74µM*	3.7%	-3.9%	20.6µM*	?	20.6µM*
O=C1SCCN1N=Cc1ccc([N+](=O)[O-])o1	-15.3%	.	.	18.4µM*	8.4%	8.2µM*
CC(C)Cn1c(/C=N/Nc2nc3ccccc3[nH]2)nc2ccccc21	-12.4%	11.0%	-9.1%	3.26µM*	-16.7%	3.66µM*
CCOc1ccc(/C=N/Nc2ccc(Cl)nn2)c(O)c1	-11.2%	-1.0%	-1.4%	0.581µM*	-6.2%	1.16µM*
c1c[nH]cn1	.	12.1%	.	.	.	.
COc1ccccc1N1CCN(S(=O)(=O)CCNC(=O)c2cc(=O)c3ccccc3o2)CC1	-10.4%	2.4%	-14.1%	25.9µM*	-10.2%	?
Cc1c(F)c(N2CCNC(C)C2)cc2c1c(=O)c(C(=O)O)cn2C1CC1 (centres undefined)	.	.	-3.9%	4.2%	9.3%	0.1%
CCOC(=O)c1ccc(N2CCN(c3ccccc3F)CC2)c(NC(=O)Nc2cccc(OC)c2)c1	-10.9%	2.7%	-12.2%	5.8µM*	-26.0%	13µM*
c1cc(-c2nsc(-c3ccncc3)n2)ccn1	18.9µM*	.	-8.6%	?	?	-20.4%
Cc1ccccc1OCCN1CCCC1	-2.1%	79.4µM*	-3.9%	4.3%	-7.3%	-14.5%
CCc1ccccc1N(C)C(=O)c1nn(C)c2c1CSc1ccccc1-2	.	-2.9%	-4.3%	23.1µM*	11.0%	?
COCOCCn1cc(CN2CCS(=O)(=O)N(Cc3ccc(-c4ccc(Cl)nc4)cc3)C(C(C)C)C2=O)nn1 (centres undefined)	-10.0%	.	.	-0.7%	.	7.31µM*
SMILES	PLK1 PBD block	TDP1 block	KAT2A inh	DT40 TDP1 no CPT	VDR inhibitor	DT40 TDP1 CPT
CN1CCC(=C2c3ccccc3CCc3cccnc32)CC1	.	.	.	8.5%	.	14.8%
c1ccc2c(c1)nnn2Cc1nnc2sc(-c3ccncc3)nn12	31.6µM*	0.0%	-9.0%	-12.1%	-12.5%	?
Cc1ccc(C(C)C)c(OCC(=O)c2c(O)c3ccccc3oc2=O)c1	?	.	.	23.1µM*	-10.6%	?
O=C(COc1ccc(C(=O)c2ccccc2)cc1)NC1CCCCCC1	-1.7%	0.0%	-1.1%	16.4µM*	7.9%	25.9µM*
CCCOc1cccc(C(=O)Nc2ccc(-c3cc4ccccc4oc3=O)c(C)c2)c1	.	-10.1%[12.3 µM]	-6.0%	?	3.3%	?
COc1cc(CN2CCN(S(=O)(=O)c3ccccc3)CC2)cc(OC)c1O	.	4.2%	12.1%	-7.3%	-14.7%	-14.4%
O=C(Nc1ccccc1)c1ccc(S(=O)(=O)NCc2ccco2)cc1	-8.9%	2.2%	2.5%	?	-3.3%	?
O=C(NCCCN1CCN(CCCNC(=O)c2cccc(Cl)c2)CC1)c1cccc(Cl)c1	-8.5%	3.1%	2.9%	?	-3.2%	18.4µM*
CCOC(=O)c1c(NC(=O)CCl)sc(CN(C)C)c1-c1ccccc1	?	2.4%	-2.0%	9.2µM*	-11.9%	4.11µM*
Cc1cccc(NC(=O)c2cc([N+](=O)[O-])ccc2N2CCCCC2)n1	-7.1%	8.2%	-11.2%	?	-16.0%	?
OC(c1cccnc1)c1nc(/C=C/c2ccc(C(F)(F)F)cc2)cs1 (centres undefined)	-11.5%	.	.	2.59µM*	.	20.6µM*
CC(C)=CCC/C(C)=C/CO/N=C1/C[C@@H](O)[C@@H](O)[C@@H]2[C@@H]3C(=O)N([C@@H](C)c4ccccc4)C(=O)[C@H]3CC[C@@H]12	.	6.9%[21 µM]	.	.	.	.
C[C@H](NC(=O)c1nc[nH]c1C(=O)N[C@@H](CCCCNC(=O)OC(C)(C)C)C(=O)OC(C)(C)C)c1ccccc1	5.0%	8.3%	-27.0%	23.1µM*	17.4%	?
O=C(c1cc(-c2ccc3c(c2)OCO3)on1)N1CCN(c2ccc(F)cc2)CC1	0.0%	3.8%	-5.3%	-10.9%	-2.7%	5.5%
CCCNC(=O)C1(C)CCN(Cc2ccc(-n3ccnc3)cc2)C1 (centres undefined)	-6.2%	.	.	-5.0%	.	0.6%
COc1ccc(C2=NS(=O)(=O)N(C)C(C(=O)N3CCC(C)CC3)=C2)cc1	-2.7%	.	-15.8%	?	-14.7%	?
